Data: PubChem BioAssay (NCATS)
“And” between values parts separate entries of the source, which are not always exact repeats. Identical values can stand only once. Results filed as inconclusive are left out. The source made the active and inactive calls. Calls follow the shape of the dose curve; as a rule, active = well fitted inhibition curve with a large enough effect; inconclusive = small, poorly fitted or top-dose-only effect; inactive = flat fitted curve, though single readings scatter.

Assays:
[1] = qHTS profiling for inhibitors of Plasmodium falciparum proliferation (AID 504749);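 also: 0% = DMSO vehicle and full inhibition = artemisinin control; nearly all actives have a fitted effect of over 60% in size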; settings: P. falciparum in erythrocytes, SYBR Green DNA, 72 h
Procedure, shortened: (§1)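 In a 72 h erythrocytic culture (37 C, humidified, 5% CO2) at 2.5% hematocrit and 0.3% starting parasitemia, compounds were tested; SYBR Green I in detergent lysis buffer stained parasite DNA overnight.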

3D7 = assay: as above; settings: P. falciparum in erythrocytes, SYBR Green DNA, 72 h; series mostly up to 28.7 µM
Procedure, shortened: as §1

7G8 = assay: as above; settings: P. falciparum in erythrocytes, SYBR Green DNA, 72 h; series mostly up to 28.7 µM
Procedure, shortened: as §1

AA1029 = assay: as above; settings: P. falciparum in erythrocytes, SYBR Green DNA, 72 h; series mostly up to 28.7 µM
Procedure, shortened: as §1

AS120 = assay: as above; settings: P. falciparum in erythrocytes, SYBR Green DNA, 72 h; series mostly up to 28.7 µM
Procedure, shortened: as §1

ATS189 = assay: as above; settings: P. falciparum in erythrocytes, SYBR Green DNA, 72 h; series mostly up to 28.7 µM
Procedure, shortened: as §1

ATS95 = assay: as above; settings: P. falciparum in erythrocytes, SYBR Green DNA, 72 h; series mostly up to 28.7 µM
Procedure, shortened: as §1

C2A = assay: as above; settings: P. falciparum in erythrocytes, SYBR Green DNA, 72 h; series mostly up to 28.7 µM
Procedure, shortened: as §1

CP185 = assay: as above; settings: P. falciparum in erythrocytes, SYBR Green DNA, 72 h; series mostly up to 28.7 µM
Procedure, shortened: as §1

[2] = at 28.7 µM (top of the series), parasite line A
[3] = at 28.7 µM (top of the series), parasite line B

O=c1cc[nH]c(=S)[nH]1
inactive: activity, negative = inhibition [1, 2] 1.45% | activity, negative = inhibition [1, 3] 6.46% | Potency (3D7) | Potency (7G8) | Potency (AA1029) | Potency (AS120) | Potency (ATS189) | Potency (ATS95) | Potency (C2A) | Potency (CP185)

NC(=O)NNc1ccccc1
inactive: activity, negative = inhibition [1, 2] -7.35% and 18% | activity, negative = inhibition [1, 3] 13.9% and 11.9% | Potency (3D7) | Potency (7G8) | Potency (AA1029) | Potency (AS120) | Potency (ATS189) | Potency (ATS95) | Potency (C2A) | Potency (CP185)

Nc1ccc(S(=O)(=O)NC(=O)c2ccccc2)cc1
inactive: activity, negative = inhibition ([1]; at 12.8 µM (top of the series), parasite line A) 10.4% | activity, negative = inhibition ([1]; at 12.8 µM (top of the series), parasite line B) 13.1% | Potency (3D7) | Potency (7G8) | Potency (AA1029) | Potency (AS120) | Potency (ATS189) | Potency (ATS95) | Potency (C2A) | Potency (CP185)

O=C(O)[C@@H]1CSCN1
inactive: activity, negative = inhibition [1, 2] 8.72% | activity, negative = inhibition [1, 3] -0.798% | Potency (3D7) | Potency (7G8) | Potency (AA1029) | Potency (AS120) | Potency (ATS189) | Potency (ATS95) | Potency (C2A) | Potency (CP185)

CC(O)CN(CCN(CC(C)O)CC(C)O)CC(C)O (centres undefined)
inactive: activity, negative = inhibition [1, 2] 7.8% | activity, negative = inhibition [1, 3] -1.51% | Potency (3D7) | Potency (7G8) | Potency (AA1029) | Potency (AS120) | Potency (ATS189) | Potency (ATS95) | Potency (C2A) | Potency (CP185)

CC(=O)NC(Cc1ccccc1)C(=O)O (centres undefined)
inactive: activity, negative = inhibition [1, 2] 3.68% | activity, negative = inhibition [1, 3] 2.97% | Potency (3D7) | Potency (7G8) | Potency (AA1029) | Potency (AS120) | Potency (ATS189) | Potency (ATS95) | Potency (C2A) | Potency (CP185)

NCCNCCNCCN
inactive: activity, negative = inhibition [1, 2] 4.28% | activity, negative = inhibition [1, 3] 2.86% | Potency (3D7) | Potency (7G8) | Potency (AA1029) | Potency (AS120) | Potency (ATS189) | Potency (C2A) | Potency (CP185)

NCCNCCNCCNCCN
inactive: activity, negative = inhibition [1, 2] 12.5% | activity, negative = inhibition [1, 3] -2.06% | Potency (3D7) | Potency (7G8) | Potency (AA1029) | Potency (AS120) | Potency (ATS189) | Potency (ATS95) | Potency (C2A) | Potency (CP185)
